Results reported in publication PMC4336329 (PLoS ONE, 2015).
The whole screen tested about 310,000 compounds, of which about 14,000 (4.5%) showed an effect of 50% or more. The effect is printed as a negative number. The sample holds strong results, similar compounds and a random draw of the others, so the mix is not that of the screen.

The molecules below were run against human ether-à-go-go-related gene (hERG) potassium channel (human, UniProt Q12809) (assay: primary screen, population patch clamp on CHO cells stably expressing hERG; higher = less effect of the substance).
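Also: peak tail current of the secondary pulse compared with the same well before compound.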

Chain of human ether-à-go-go-related gene (hERG) potassium channel (Q12809 whole entry, looked up): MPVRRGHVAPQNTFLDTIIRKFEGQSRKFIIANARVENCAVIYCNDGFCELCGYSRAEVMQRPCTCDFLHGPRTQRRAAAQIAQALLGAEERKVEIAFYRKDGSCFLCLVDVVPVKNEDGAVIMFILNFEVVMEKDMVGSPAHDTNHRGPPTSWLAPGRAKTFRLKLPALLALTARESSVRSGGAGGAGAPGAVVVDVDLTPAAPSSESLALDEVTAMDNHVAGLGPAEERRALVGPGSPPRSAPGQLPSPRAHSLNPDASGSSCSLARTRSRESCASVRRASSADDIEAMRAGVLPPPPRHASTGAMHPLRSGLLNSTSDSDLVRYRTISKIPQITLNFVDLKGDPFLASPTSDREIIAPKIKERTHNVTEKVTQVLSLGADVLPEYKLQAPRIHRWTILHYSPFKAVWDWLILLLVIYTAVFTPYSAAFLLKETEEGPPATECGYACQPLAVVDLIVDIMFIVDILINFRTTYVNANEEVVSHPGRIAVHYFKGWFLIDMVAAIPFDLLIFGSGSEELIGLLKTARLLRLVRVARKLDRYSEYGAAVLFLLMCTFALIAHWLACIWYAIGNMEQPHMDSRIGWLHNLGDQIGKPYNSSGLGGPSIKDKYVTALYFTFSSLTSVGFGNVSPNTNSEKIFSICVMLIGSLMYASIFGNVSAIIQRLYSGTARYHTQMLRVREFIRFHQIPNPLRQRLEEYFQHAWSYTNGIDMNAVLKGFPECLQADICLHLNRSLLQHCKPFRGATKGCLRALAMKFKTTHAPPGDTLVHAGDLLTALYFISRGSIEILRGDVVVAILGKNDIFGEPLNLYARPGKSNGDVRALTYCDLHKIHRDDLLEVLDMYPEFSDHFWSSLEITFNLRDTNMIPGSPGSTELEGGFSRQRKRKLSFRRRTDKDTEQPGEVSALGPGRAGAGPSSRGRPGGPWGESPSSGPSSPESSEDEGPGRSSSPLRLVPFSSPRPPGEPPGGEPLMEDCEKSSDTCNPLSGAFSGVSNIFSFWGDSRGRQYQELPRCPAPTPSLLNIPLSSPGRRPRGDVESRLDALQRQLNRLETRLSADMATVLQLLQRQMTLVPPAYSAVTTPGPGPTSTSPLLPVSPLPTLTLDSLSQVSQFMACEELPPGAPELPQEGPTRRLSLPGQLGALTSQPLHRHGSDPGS

Row | Structure (SMILES) | hERG current change (%, negative = inhibition) at 10uM
1 | CCn1c(N2CCN(S(=O)(=O)c3ccc(Cl)cc3)CC2)nc2ccccc21 | -48.4%
2 | COc1ccc(-c2[nH]n(-c3ccc([N+](=O)[O-])cc3)c(=O)c2C=NCCN2CCNCC2)cc1 | -4.9%
3 | Nc1ccc2nc3c(c(Cl)c2c1)CCCC3 | -22.7%
4 | Cc1cc(N2CCN(C)CC2)nc2ccc(NC(=S)NCc3cccs3)cc12 | -56.3%
5 | O=S(=O)(Nc1cccc(-c2cn3cccnc3n2)c1)c1ccc(Cl)cc1 | 16.4%
6 | CC(C)CN1CCC(=O)N(CCO)CC1 | 1.33%
7 | Nc1cc(=O)[nH]c(SCC(=O)Nc2ccccc2Sc2ccc(Cl)cc2)n1 | 14.5%
8 | COCCNC(=O)CN1CCC(NC(=O)Nc2ccccc2)CC1 | -8.21%
9 | O=C1CC(c2ccccc2)CC(O)=C1C=NCCc1ccccc1 (stereo not drawn) | 6.57%
10 | CCN(CC(=O)N1CCCC1)S(=O)(=O)c1ccc(Br)cc1 | 13.5%
11 | COc1ccc(-c2nnn(CC(=O)N(C3CCCCC3)C(C)C(=O)NC3CCCC3)n2)cc1OC (stereo not drawn) | -22.1%
12 | Cc1cc(C(=O)CCl)c(C)n1Cc1ccco1 | 3.06%
13 | COc1ccccc1NC(=O)C1(C)Cc2ccccc2C(=O)O1 (stereo not drawn) | -10.2%
14 | CC(C(=O)Nc1ccccc1F)N1CCN(C)CC1.O=C(O)C(=O)O (stereo not drawn) | 11.9%
15 | COc1ccc(C2=NOC(C)(c3nnc(-c4ccncc4)o3)C2)cc1 (stereo not drawn) | 1.73%
16 | O=C(CNc1cc(S(=O)(=O)N2CCOCC2)ccc1NCC1CCCO1)Nc1ccc(C(F)(F)F)cc1 (stereo not drawn) | -30.4%
17 | COc1ccc2[nH]c3c(=O)n(CCN4CCOCC4)cnc3c2c1 | -2.38%
18 | COc1ccc(OC)c(-c2cc(C(=O)N/N=C(\C)c3cccnc3)c3ccccc3n2)c1 | -65.5%
19 | Cn1c(Cc2cccs2)nnc1SC/C=C/c1ccccc1 | -0.882%
20 | Cc1ccc(OCC(=O)Nc2ccc(N3CCN(S(C)(=O)=O)CC3)cc2)cc1 | 17.4%
21 | CCCCCn1c(SCC(=O)OCC)nc2cc(C(=O)NCc3ccco3)ccc2c1=O | 2.51%
22 | COc1ccccc1C(CNC(=O)CNC(=O)c1ccc(C)c(C)c1)N1CCCC1 (stereo not drawn) | -6.27%
23 | Cc1cc(C(=O)C(=O)O)c(C)n1-c1ccc(Cl)cc1 | -43.4%
24 | CCOc1nc(Nc2ccc(F)cc2)nc(N2CCN(c3ccc(OC)cc3)CC2)n1 | -14.7%

Row | Structure (SMILES) | hERG current change (%, negative = inhibition) at 10uM
25 | CCC1CCCCN1CC(=O)c1c(C)[nH]c2cc(C)ccc12 (stereo not drawn) | -27.7%
26 | CCC(=O)c1ccc(OCC(O)CN2CCN(c3ccccn3)CC2)cc1 (stereo not drawn) | -34%
27 | Cc1oc(-c2ccccc2F)nc1CS(=O)CC(=O)NCc1cccs1 (stereo not drawn) | -12%
28 | CC(C)C[C@H]1CN=C(Nc2ccccc2)N1CC1CCC(C)CC1 (stereo partly drawn) | -50.3%
29 | COc1ccc(-c2cc(=O)oc3c(C)c(OCC(=O)NCCCn4ccnc4)ccc23)cc1 | -63.8%
30 | CCN1CCCC1CNC(=O)c1ccc(Sc2ccc(F)cc2)c([N+](=O)[O-])c1 (stereo not drawn) | -66.5%
31 | COc1ccc(NC(=S)NCc2ccco2)cc1 | 9.23%
32 | CCOC(=O)c1ccc(NC(=S)NC(=O)COc2ccccc2)cc1 | 11%
33 | CCOCc1[nH]c(=S)[nH]c(=O)c1Cc1ccc(OC(C)C)cc1 | -58.8%
34 | COc1ccc(C)cc1-n1nnnc1SCc1csc(C)n1 | -16.2%
35 | CN1CCN(CCC(=O)Nc2ccc(OCc3ccccc3)cc2)CC1 | -41.6%
36 | Cn1c(N)c(C(=O)COC(=O)/C=C/c2ccc(OC(F)F)cc2)c(=O)n(C)c1=O | 3.23%
37 | CCc1nnc(NC(=O)CSc2ccc(-c3nc4ccccc4[nH]3)cn2)s1 | 5.82%
38 | CC1CN(C(=O)/C=C/c2ccc(SC(F)F)cc2)CC(C)O1 (stereo not drawn) | -59.6%
39 | Cc1ccc(S(=O)(=O)N(Cc2ccc(F)cc2)Cc2ccco2)cc1 | 2.28%
40 | Cc1ccc(-n2nnnc2Sc2nc([N+](=O)[O-])nn2C)c(C)c1 | -27.6%
41 | N#Cc1ccc(C23CC4(C2)[C@H](CN(CC2CCCCC2)[C@@H]4c2ccccc2)C3c2ccccc2)cc1 (stereo partly drawn) | -13.6%
42 | O=c1[nH]c2ccc(Br)cc2c(-c2ccccc2)c1CN1CCOCC1 | -65.7%
43 | COc1ccc2nc(NC(=O)CSCc3c(C)noc3C)sc2c1 | 1.24%
44 | C=CCNC(=O)c1ccc(Cl)cc1Cl | 11.8%
45 | Cc1ccc(OCC(=O)NNC(=O)CSc2ncnc3sc(C)c(C)c23)cc1 | 39.6%
46 | CC1CCCCN1C(=O)/C(=C\c1ccccc1)c1ccccc1 (stereo not drawn) | -17.4%
47 | C[C@H](NC(=O)OC(C)(C)C)C(=O)N/N=C/c1ccc2nccnc2c1 | 21.7%
48 | COc1ccccc1OCC(=O)Nc1ncc(C)s1 | -6.77%

Row | Structure (SMILES) | hERG current change (%, negative = inhibition) at 10uM
49 | Cc1cc(-c2nnc3n2N=C(c2ccc(-c4ccccc4)cc2)CS3)n[nH]1 | -15.7%
50 | CNc1cc(NS(=O)(=O)c2ccc(N)cc2)nc(NC)n1.Cl | -61.4%
51 | S=C1NCCc2ccccc2C1c1ccccc1 (stereo not drawn) | -14.5%
52 | CCCNC(=O)CS(=O)(=O)Cc1nc(-c2cccc(OC)c2)oc1C | -70%
53 | CCN1CCN(C(=O)c2cc3nc(-c4ccccc4)cc(C(F)(F)F)n3n2)CC1 | -22%
54 | CN(C)CC(O)COC(c1ccccc1)c1ccccc1 (stereo not drawn) | -51.6%
55 | N#Cc1cccc(Nc2c3c(nc4ccccc24)CCCC3)c1 | -74.8%
56 | Cl.O=C(CN1CCOCC1)c1ccc(Br)cc1 | 18%
57 | Cc1ccnc(NC(=O)c2ccc(Cl)c(S(=O)(=O)N3CCCC3)c2)c1 | -15.7%
58 | CCCn1c(SCc2ccc(Cl)cc2)nc2c1c(=O)[nH]c(=O)n2C | 0.36%
59 | COC(=O)c1ccc(NC(=O)C2CCCN2S(=O)(=O)c2ccc(OC)cc2)cc1 (stereo not drawn) | -16.8%
60 | CCCCc1ccc(NC(=O)NCc2cccnc2)cc1 | -41.4%
61 | CCOC(=O)C1=NN(C(=O)c2ccccc2)C(O)(c2ccc(C)cc2)C1 (stereo not drawn) | -17.2%
62 | CCN(CC)C(=O)CSc1nc2c(sc(=S)n2-c2ccccc2OC)c(=O)n1-c1ccccc1 | -4.22%
63 | COC(=O)CN(c1ccc(C)cc1)S(=O)(=O)c1ccc(F)cc1 | -19.9%
64 | CCOC(=O)c1c(NC(=O)CSc2nnc(CNC(=O)c3ccco3)n2C)sc2c1CCC2 | -50.1%
65 | CS(=O)(=O)N(CC(=O)NCCSCc1ccccc1Cl)c1ccccc1F | -35.4%
66 | CCN(CC)C(=O)/C(=C/c1ccc2c(c1)OCO2)NC(=O)c1ccc(Br)cc1 | -70.5%
67 | N#Cc1ccccc1CSc1nc(N2CCCCC2)nc(N2CCCCC2)n1 | 5.79%
68 | CCOc1ccccc1C(=O)NCCNC(=O)c1ccccc1OCC | -2.01%
69 | Cc1nc(Cl)c2c(n1)NC1=C(O2)C(=O)CCC1 | 14.7%
70 | CNC(=S)Nc1cc(OC)c(NC(=O)c2ccco2)cc1OC | 14.9%
71 | CC(=O)N1N=C(c2cccs2)CC1c1ccc(C)o1 (stereo not drawn) | 7.07%
72 | CCOc1cc(/C=N/NC(=O)c2nn(C)cc2Br)ccc1OCc1ccccc1Cl | -14.7%

Row | Structure (SMILES) | hERG current change (%, negative = inhibition) at 10uM
73 | Cc1nn(Cc2ccc(Cl)cc2)c(C)c1NC(=O)c1c(-c2ccccc2)noc1C | -65.1%
74 | Cn1cc(-c2ccccc2C(=O)O)c(=O)c2cc(Cl)ccc21 | 20.9%
75 | Cc1ccc(NCc2nnc(SCC(=O)Nc3ncc(C)s3)n2CC2CCCO2)c(C)c1 (stereo not drawn) | -12.4%
76 | CCC12CN3CCN(CC(C3)C1O)C2 (stereo not drawn) | -6.76%
77 | S=C(NCCc1ccccc1)N1CCCCC1 | 14.4%
78 | CCOC(=O)N1CCC(N2C(=O)c3ccccc3C2Nc2ccc3c(C)cc(=O)oc3c2)CC1 (stereo not drawn) | -63.8%
79 | CCN(CC)Cc1c(C(=O)N/N=C/c2ccco2)nnn1-c1nonc1N | -14.3%
80 | CC(=NCCCn1ccnc1)C1=C(O)c2ccccc2C1=O | -68%
81 | CN1CCC(Oc2ccc(Sc3ccccc3)cc2)CC1.Cl | -67%
82 | CCOC(=O)c1cc(C(=O)n2cc(Cl)cn2)nn1C | 10.6%
83 | CCC(=O)c1ccc(N2CCN(C(=O)c3ccc(Br)cc3)CC2)c(F)c1 | -16%
84 | O=C(CCN1CCCCO1)N1CCCC(N2CCN(c3ccc(F)cc3)CC2)C1 (stereo not drawn) | -11.2%
85 | Cc1ccc(NS(=O)(=O)c2ccc3c(c2)c(=O)n(C)c(=O)n3C)cc1F | -15.5%
86 | CCOc1ccccc1CN1CCN(C2CCC2)CC1CCO (stereo not drawn) | 27.4%
87 | Cc1oc(-c2ccc(Cl)cc2)nc1CS(=O)CC(=O)NCCCN1CC(C)CC(C)C1 (stereo not drawn) | -65.5%
88 | O=C(COC(=O)c1cccnc1Cl)Nc1cc(S(=O)(=O)N2CCCCC2)ccc1Cl | -18.9%
89 | COc1ccc(C2(C)NC(=O)N(CC(=O)Nc3ccc(C)cc3Br)C2=O)cc1OC (stereo not drawn) | 1.02%
90 | CCOC(=O)c1cnc2c(C(=O)OC)cccc2c1NCc1cccnc1 | -70.5%
91 | CNC(=O)c1cccn1-c1ccsc1C(=O)OC | 7.33%
92 | Cc1cc(OCC(=O)Nc2ccc(CN3CCOCC3)cc2)ccc1Cl | -51.8%
93 | CCOc1ccc(OCCC(=O)N2CCc3cc(OC)c(OC)cc3C2)cc1 | -20.6%
